Assay results: the supplement of paper PMC6555819

What was measured:
Assay in all cases: PBM binding z-score (relative to random genomic background probes); higher = stronger binding; sequences stand for … in GC…GCGATTGACAGCGTAGAATGAAGG
[1] = tested on: PPARg:RXRa DBDmut IVT, anti-RXR (DBD mutation: RXRa K156A/R161A, NR concentration 270 nM, RXRa partner concentration 90 nM)
Summary of the method: (§1)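 On custom Agilent 4×180K arrays, double-stranded probes with 34-nt variable regions carried direct-repeat seeds, single-nucleotide variants, half-site ablations or random human genomic background. Ligand-free nuclear receptor dimers were applied for 1 h, and binding was read with antibodies against each partner (one per run). Binding z-scores come from regression-normalized fluorescence, with the random background probes as reference.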

[2] = tested on: PPARg:RXRa IVT, anti-PPARg (NR concentration 270 nM, RXRa partner concentration 90 nM)
Summary of the method: as §1

[3] = tested on: PPARg DBDmut:RXRa IVT, anti-PPARg (DBD mutation: PPARg1 K132A/R137A, NR concentration 270 nM, RXRa partner concentration 90 nM)
Summary of the method: as §1

[4] = tested on: PPARg DBDmut IVT, anti-PPARg (DBD mutation: PPARg1 K132A/R137A, NR concentration 270 nM)
Summary of the method: as §1

[5] = tested on: PPARg homodimer (NR concentration 180 nM)
Summary of the method: as §1

[6] = tested on: PXR:RXRa (NR concentration 270 nM, RXRa partner concentration 90 nM)
Summary of the method: as §1

[7] = tested on: PXR homodimer (NR concentration 270 nM)
Summary of the method: as §1

[8] = tested on: RARa:RXR (NR concentration 270 nM, RXRa partner concentration 90 nM)
Summary of the method: as §1

[9] = tested on: RARa homodimer (NR concentration 270 nM)
Summary of the method: as §1

[10] = tested on: RARb:RXRa (NR concentration 270 nM, RXRa partner concentration 90 nM)
Summary of the method: as §1

[11] = tested on: RARb homodimer (NR concentration 270 nM)
Summary of the method: as §1

[12] = tested on: RARg:RXRa (NR concentration 270 nM, RXRa partner concentration 90 nM)
Summary of the method: as §1

[13] = tested on: RARg homodimer (NR concentration 270 nM)
Summary of the method: as §1

[14] = tested on: RXRa DBDmut IVT, anti-RXR (DBD mutation: RXRa K156A/R161A, NR concentration 90 nM)
Summary of the method: as §1

[15] = tested on: RXRa homodimer (NR concentration 180 nM)
Summary of the method: as §1

[16] = tested on: THRa:RXRa (NR concentration 90 nM, RXRa partner concentration 90 nM)
Summary of the method: as §1

[17] = tested on: THRa homodimer (NR concentration 90 nM)
Summary of the method: as §1

[18] = tested on: VDR:RXRa (NR concentration 270 nM, RXRa partner concentration 90 nM)
Summary of the method: as §1

[19] = tested on: VDR homodimer (NR concentration 270 nM)
Summary of the method: as §1

Sequence | PBM binding z-score [1] | PBM binding z-score [2] | PBM binding z-score [3] | PBM binding z-score [4] | PBM binding z-score [5] | PBM binding z-score [6] | PBM binding z-score [7] | PBM binding z-score [8] | PBM binding z-score [9] | PBM binding z-score [10] | PBM binding z-score [11] | PBM binding z-score [12] | PBM binding z-score [13] | PBM binding z-score [14] | PBM binding z-score [15] | PBM binding z-score [16] | PBM binding z-score [17] | PBM binding z-score [18] | PBM binding z-score [19]
TCTTGTAGATCAAAGCTTAAGAAAGCCGAAGCCT | 1.63 | 0.218 | -0.031 | -0.413 | -0.405 | -0.275 | -0.758 | -0.177 | -0.517 | -0.506 | -0.931 | -0.422 | -0.665 | 0.503 | -0.173 | -0.444 | -1.01 | -0.115 | -0.74
CCTAGCCGGCCAATCTGGGTCACTCAAGGCTTGA | 3.39 | 4.68 | -0.873 | -0.666 | 0.858 | 1.03 | -0.396 | 2.24 | -0.278 | 1.4 | 2.25 | 1.14 | 1.24 | -0.259 | 0.623 | 3.15 | 0.859 | 0.613 | 0.329
TGAATGAGGTGAAAGATCAGGGAACGTGGCGTCG | 3.85 | 5 | 2.22 | 0.574 | 0.746 | 0.587 | -0.0848 | 1.8 | -0.562 | 1.48 | 0.154 | 1.51 | 0.868 | -0.365 | 2.17 | 2.78 | 0.878 | 0.449 | -0.213
GCTAGTTGGTCAGTAAATGGTCACACACCGGTCG | 0.302 | 0.493 | 0.157 | 0.192 | 0.621 | -0.0876 | -0.353 | 0.368 | 0.255 | 1.2 | 1.28 | 0.401 | 0.586 | 0.286 | 0.551 | -0.021 | -0.105 | -0.166 | 0.116
CCTAGTTGGTCAGGTGGTCACACACCGGATATGA | 0.0405 | 0.926 | -0.00343 | -0.318 | 1.26 | 0.174 | 0.369 | 0.505 | 1.18 | 1.25 | 1.48 | 1.03 | 1.38 | -0.358 | 0.463 | 0.254 | 0.259 | 0.156 | 0.314
CAAAGTAGGTCACGAAAGGTCAAAGTCGAATGAC | 8.95 | 9.16 | 2.49 | 0.871 | 5.21 | 7.05 | 2.22 | 7.43 | 4.05 | 5.68 | 6.1 | 8.06 | 8.76 | 2.36 | 8.62 | 4.95 | 1.49 | 6.82 | 3.31
CCTAGTTGGTCAGGGGGTCACACACCGGATATGA | 1.2 | 4.57 | 2.8 | 4.19 | 3.05 | 5.01 | 1.49 | 5.48 | 1.61 | 3.74 | 4.05 | 5.83 | 4.22 | 0.886 | 6.18 | 3.88 | 2.28 | 4.94 | 3.16
TAGCCTCGGTCATTGGGCCAGTATAGTACGCATC | 0.608 | 1.16 | -0.424 | -0.786 | -0.222 | -0.491 | -0.977 | -0.492 | -0.437 | 2.33 | 1.53 | 1.54 | 2.62 | -0.363 | 0.223 | 0.029 | -0.772 | -0.539 | -0.289
TGACTGAGGTTAAAGATCAGGGAACGTGGCGTCG | -0.162 | 1.61 | 0.314 | 0.079 | 0.216 | 2.03 | -0.418 | 2.68 | -0.102 | 2.05 | 0.864 | 2.39 | 1.35 | 0.903 | 3.77 | 2.41 | 0.422 | 1.69 | 0.537
CCCGCTAGGTCATGGTCAGCTAATCTACAGTATG | 3.87 | 3.52 | -0.299 | -0.741 | 1.77 | 1.49 | -0.038 | 2.33 | 0.196 | 3.83 | 3.38 | 4 | 4.55 | 1.57 | 3.06 | 3.21 | 1.91 |  | 0.379
TCATATAGGTGAAAGGTGAAAGTCGGTGTGGTAA | 7.6 | 7.55 | 3.38 | 1.28 | 3.1 | 3.01 | 0.351 | 4.34 | 1.1 | 2.78 | 2.31 | 3.45 | 1.46 | 2 | 4.53 | 2.15 | 0.384 | 2.12 | 0.0995
AATTCAGGGTCACTAGGCCAGAGTAGGTACGAAT | 4.91 | 6.4 | 5.15 | 2.77 | 4.18 | 4.19 | 0.429 | 5.62 | 1.32 | 4.89 | 3.83 | 6.06 | 5.56 | 3.39 | 6.68 | 4 | 1.78 |  | 2.97
AGTCAAAGTTCATCAAGGTAACGTAAGATATGCT | 0.277 | 3.34 | 1.59 | 1.26 | 3.05 | 5.4 | 9.31 | 4.3 | 2.24 | 4.9 | 3.86 | 5.57 | 5.96 | 4.57 | 4.81 | 3.8 | 1.23 |  | 4.97
TCATATAGGTAATAAAGGTGAAAGTCGGCATCTA | 3.99 | 3.74 | 0.942 | 1.43 | 2.01 | 1.34 | 0.488 | 2.02 | 1.77 | 1.6 | 1.76 | 1.51 | 0.992 | 1.83 | 2.06 | 1.59 | 0.669 |  | 0.491
CAAACTAGGTCACGAAAGGTCAAAATCGAATGAC | 8.56 | 8.77 | 2.54 | 2.48 | 5.97 | 6.92 | 3.06 | 7.6 | 4.93 | 5.41 | 5.7 | 7.53 | 8.09 | 2.25 | 8.44 | 4.89 | 2.42 |  | 3.13
